Inconclusive results are not listed. Activity calls are given as the source filed them. The call rests on the fitted dose curve; in most records, active means well fitted cell-killing curve with a large enough effect; inconclusive means small, poorly fitted or top-dose-only effect; inactive means no such curve, though single readings can be large or run the other way.
Potency means the concentration at half of the fitted maximal effect.

The test can be described thus: qHTS of pediatric cancer cell lines to identify multiple opportunities for drug repurposing: Primary screen for Saos-2 cells (AID 1347097). Further: nearly all actives have a fitted effect of over 40% in size. Conditions: Saos-2 viability, CellTiter-Glo ATP luminescence, 48 h; series mostly up to 46 µM. From the text:
Drug repurposing or repositioning has been offered as a strategy for drug development in oncology programs. This approach has special potential for childhood cancers and other rare or orphan diseases, where the expected return on new drug development has been a disincentive to pharmaceuticals. […] In this project we exploit the poly-pharmacology of drugs to discover new indications via phenotypic screening of a panel of 19 well-characterized cell lines derived from solid tumors seen in children and adolescents. The goal is to identify approved drugs with previously unrecognized anticancer properties that has the potential to reveal new mechanisms and biological processes involved in carcinogenesis or drug resistance. We employed a titration-based paradigm (quantitative high-throughput screening or qHTS), where all compounds were tested at multiple concentrations for their effect on cell viability. Concentration-response curves (CRCs) were derived directly from the primary screen, and both potency and efficacy values were used to identify compounds with robust bioactivity profiles. We screened the NIH Chemical Genomics Center (NCGC) Pharmaceutical Collection (NPC) and Mechanism Interrogation Plate (MIPE) small molecule collections of approved and investigational compounds against these cell lines; and measured metabolically active cells after 48 hours of compound treatment as a proxy for cell viability. […] Assay Submitter: Nathalia J. Martinez, National Center for Advancing Translational Sciences, National Institutes of Health, Rockville, MD, USA; email: natalia.martinez@nih.gov Shen, M et al. Quantitative high-throughput phenotypic screening of pediatric cancer cell lines identifies multiple opportunities for drug repurposing. Oncotarget 2017 Dec 19;9(4):4758-4772. PMID 29435139.
The cells were obtained from University of North Carolina (UNC), Pediatric Preclinical Testing Program (PPT), and Coriell Institute (CI). qHTS cell viability assay: Cells were assayed in growth media at a density of 500-1,000 cells/well. Five microliters of cells were dispensed into 1,536-well, white, solid-bottom, TC-treated plates (Greiner Bio One) using a multidrop dispenser and incubated at 37 degrees C, 5% CO2, under a humidified atmosphere for 5 hours. Twenty-three nanoliters of compounds and controls (neutral control DMSO or positive control bortezomib at final concentration of 2.3 µM) were subsequently transferred by Kalypsys pintool. For primary screens, the MIPE collection was tested at 11-point dilutions (final concentrations range from 0.78 nM to 46 µM) and the NPC collection at 8-point dilutions (final concentrations range from 0.59 nM to 46 µM). Compounds tested in follow-up screens were assayed at 11-point dilutions. Cells were incubated for 48 hours, followed by addition of 3 µL of CellTiter-Glo (Promega). After a 15 min incubation at room temperature, samples were analyzed for luminescence intensity using a ViewLux High-throughput CCD imager equipped with clear filters.
For `O=C1CN2Cc3c(ccc(Cl)c3Cl)N=C2N1`, the Potency result is “inactive”.

On to `CC(C)c1onc(-c2c(Cl)cccc2Cl)c1COc1ccc(C=Cc2cccc(C(=O)O)c2)c(Cl)c1`, for which the Potency entry was “inactive”.

As for `CNC(=O)c1cc(COc2nnc(Nc3ccc(Cl)cc3)c3ccoc23)ccn1`, the Potency is 18.7 µM (active).

As to `C[C@@H]1O[C@@H](O[C@H]2CC[C@@]3(C)[C@H](CC[C@@H]4[C@H]3C[C@@H](O)[C@]3(C)[C@@H](C5=CC(=O)OC5)CC[C@]43O)C2)C[C@H](O)[C@@H]1O[C@H]1C[C@H](O)[C@H](O[C@H]2C[C@H](O)[C@@H](O)[C@@H](C)O2)[C@H](C)O1` (stereo in doubt), the Potency was 0.679 µM (active).

`O=c1[nH]c(=O)n([C@H]2C[C@@H](O)[C@@H](CO)O2)cc1I`: the Potency entry was “inactive”.

As to `CCN1C[C@H](C)n2c(c(O)c3c(=O)n(Cc4ccc(F)c(Cl)c4)nc(C(=O)NC)c32)C1=O`, the Potency entry is “inactive”.

In the case of `CC[C@]1(O)C[C@H]2CN(CCC3=c4ccccc4=N[C]3[C@@](C(=O)OC)(c3cc4c(cc3OC)N(C)[C@H]3[C@@](O)(C(N)=O)[C@H](O)[C@]5(CC)C=CCN6CC[C@]43[C@@H]65)C2)C1`, the Potency is 0.148 µM (active).

For `O=C(c1ccc(C(=O)N2CCC(N3CCCC3)CC2)c(Nc2ccccc2)c1)N1CCC(N2CCCC2)CC1`, the Potency result is “inactive”.

Regarding `O=C(O)CCC=CCC[C@@H]1[C@H](N2CCCCC2)[C@@H](O)C[C@@H]1OCc1ccc(-c2ccccc2)cc1`, the Potency result is “inactive”.

For the molecule `CC[C@H](C=C[C@@H](C)[C@H]1CC[C@H]2[C@@H]3CC=C4C[C@@H](O)CC[C@]4(C)[C@@H]3CC[C@]12C)C(C)C`, the Potency entry was “inactive”.

For `Cc1cc2c(cc1C1(c3ccc(C(=O)O)cn3)CC1)C(C)(C)CCC2(C)C`, the Potency entry is “inactive”.

Take `C=CCc1cccc(C=NNC(=O)CN2CCN(Cc3ccccc3)CC2)c1O`: the Potency was 5.9 µM (active).

Regarding `Clc1ccc(C2(c3ccc(-c4cn[nH]c4)cc3)CCNCC2)cc1`, the Potency is 4.18 µM (active).

Turning to `Nc1[nH]nc2nnc(-c3c(-c4ccccc4)nn4ccccc34)cc12`, the Potency was 9.35 µM (active).

In the case of `Cc1nc(NC(=O)N2CCC[C@@H]2C(N)=O)sc1-c1csc(C(C)(C)C)n1`, the Potency is 11.8 µM (active).

Regarding `C[C@H](CCC(=O)O)[C@H]1CC[C@H]2[C@H]3[C@@H](CC[C@]12C)[C@@]1(C)CC[C@@H](O)C[C@H]1C[C@@H]3O`, the Potency result is “inactive”.

For `O=C(Nc1ccc(OC(F)(F)F)cc1)c1sccc1NCc1ccnc2ccccc12`, the Potency is 18.7 µM (active).

Turning to `Cn1cnc(-c2cc3nccc(Oc4ccc(NC(=S)NC(=O)Cc5ccccc5)cc4F)c3s2)c1`, the Potency is 16.6 µM (active).

Turning to `CNC(=O)c1c(-c2ccc(F)cc2)oc2cc(N(CCO)S(C)(=O)=O)c(C3CC3)cc12`, the Potency is 16.6 µM (active).

For the molecule `CCc1cccc(CC)c1NC(=O)N1Cc2[nH]nc(NC(=O)c3ccc(N4CCN(C)CC4)cc3)c2C1`, the Potency was 1.18 µM (active).

On to `CCCCCCCCCCCCCCCC(=O)O[C@H]1[C@@H](O)[C@@H](O)[C@@H]([C@H](NC(=O)[C@@H]2C[C@@H](CCC)CN2C)[C@H](C)Cl)O[C@@H]1SC`, for which the Potency entry was “inactive”.

On to `Cc1ccc2c(c1)C(=O)[C@]1(O)CCN(c3ccccc3)C1=N2`, for which the Potency result was “inactive”.

`CO[C@H]1/C=C\O[C@@]2(C)Oc3c(C)c(O)c4c(O)c(c(C=NN5CCN(C6CCCC6)CC5)c(O)c4c3C2=O)NC(=O)C(C)=CC=C[C@H](C)[C@H](O)[C@@H](C)[C@@H](O)[C@@H](C)[C@H](OC(C)=O)[C@H]1C`: the Potency was 0.0935 µM (active).

In the case of `CCN(CCO)CCCOc1ccc2c(Nc3cc(CC(=O)Nc4cccc(F)c4)[nH]n3)ncnc2c1`, the Potency entry was “inactive”.

For the molecule `Oc1cc(O)cc(C=Cc2ccc(O)c(O)c2)c1`, the Potency was 5.26 µM (active).

As to `COc1nc(C)cnc1NS(=O)(=O)c1cccnc1-c1ccc(-c2nnco2)cc1`, the Potency entry is “inactive”.

With `C[C@@H]1[C@H](C)CC[C@]2(C(=O)O)CC[C@]3(C)C(=CC[C@@H]4[C@@]5(C)CC[C@H](O)C(C)(C)[C@H]5CC[C@]43C)[C@@H]12`, the Potency was 9.59 µM (active).

In the case of `O=C(O)c1ccc(O)c2ncc(N3CCOCC3)cc12`, the Potency was 23.5 µM (active).

`CCOC(=O)[C@@H](N)CCC(=O)N[C@@H](CSCc1ccccc1)C(=O)N[C@@H](C(=O)OCC)c1ccccc1`: the Potency result is “inactive”.

Turning to `O=C(Nc1ccccc1)Nc1ccc(-c2ccc(C(=O)[C@H]3CCC[C@H]3C(=O)O)cc2)cc1`, the Potency result is “inactive”.

`CC[C@H]1OC(=O)[C@H](C)[C@@H](O[C@H]2C[C@@](C)(OC)[C@@H](O)[C@H](C)O2)[C@H](C)[C@@H](O[C@@H]2O[C@H](C)C[C@H](N(C)C)[C@H]2O)[C@](C)(O)C[C@H](C)C(=NOCOCCOC)[C@H](C)[C@@H](O)[C@]1(C)O`: the Potency result is “inactive”.

With `CON(C)C(=O)N1N=C(c2cc(F)ccc2F)S[C@]1(CCCN)c1ccccc1`, the Potency was 0.001 µM (active).

Regarding `CN1N=C(N)c2cn([C@@H]3O[C@H](COP(=O)(O)O)[C@@H](O)[C@@H]3O)c3ncnc1c23`, the Potency is 2.09 µM (active).

With `C[C@H]1COC2=C1C(=O)C(=O)c1c2ccc2c1CCCC2(C)C`, the Potency is 5.9 µM (active).

`O=C1Nc2ccc(I)cc2C1=Cc1cc(Br)c(O)c(Br)c1`: the Potency result is “inactive”.

Regarding `COc1cc2c(cc1OC)[C@@H]1Cc3ccc(OC)c(OC)c3CN1CC2`, the Potency result was “inactive”.

For `CCC=CC[C@H]1C(=O)CC[C@@H]1CC(=O)OC`, the Potency entry is “inactive”.

Consider `O=c1[nH]nc(OCCCc2ccc(Cl)cc2)c(NCc2cccnc2)c1Br`, for which the Potency was 26.4 µM (active).

As to `CC(C)(C)c1[nH]cnc1C=c1[nH]c(=O)c(=Cc2ccccc2)[nH]c1=O`, the Potency is 0.136 µM (active).

`Cc1ccc(NC(=O)Nc2cc(C(F)(F)F)ccc2F)cc1Nc1ccc2c(c1)NC(=O)C2=Cc1ccc[nH]1`: the Potency is 20.9 µM (active).

For the origin of these results see PubChem BioAssay (NCATS).
